# Records with an inconclusive call do not appear. Activity calls are given as the source filed them. The call rests on the fitted dose curve; in most records, active means well fitted activation curve with a large enough effect in the main read-out, with a control signal flat; inconclusive means small, poorly fitted or top-dose-only effect, or effect the other way, or a change in a side signal; inactive means no such curve, though single readings can be large or run the other way.
# Test system: not listed separately
# Assay: Confirmation Concentration-Response Assay for Agonists of the Thyroid Stimulating Hormone Receptor; on activation: % of control where 0% means no effect
# Conditions: HEK293 TSHR-CNG cells, membrane potential dye, cAMP; measured here: parental HEK293 counter-screen max
# From the text: (§1) NIH Chemical Genomics Center [NCGC] NIH Molecular Libraries Screening Centers Network [MLSCN] MLSCN Grant: 1 X01 MH080680-01 PI Name: Dr. Marvin Gershengorn, NIH NCGC Assay Overview: Thyroid Stimulating Hormone Receptor TSH is an alpha/beta heterodimeric glycoprotein hormone secreted from the anterior pituitary gland which belongs to the glycoprotein hormone family. The actions of TSH are mediated by a seven-transmembrane receptor, which upon TSH binding couples preferentially to the G-alpha (s) protein (Gs), resulting in activation of adenylate cyclase and increase in cyclic adenosine 3', 5' monophosphate (cAMP). The TSH receptor (THSR) is mainly expressed in thyroid follicular cells and regulates their growth and function. Recombinant TSH is used to activate TSHR in patients with thyroid cancer receiving thyroid hormone suppression therapy and to screen for residual tumor after surgery, but it is expensive and must be administered intramuscularly. An orally active small molecule TSHR agonist would serve as an invaluable research tool for studying TSHR pharmacology and physiology, and would have multiple advantages in therapeutic settings. However, no selective small molecule agonist of the TSH receptor exists, and no small molecule screen for TSHR agonists has ever been reported. This cell based assay utilized a cyclic nucleotide gated ion channel (CNG) as a biosensor for cAMP induction by potential TSHR agonists. TSHR cell line HEK 293 cells stably expressing the TSHR as well as a modified CNG were purchased from BD biosciences. Stimulation of cAMP production causes the CNG to open and subsequent membrane depolarization to occur. A fluorescent membrane potential dye (BD biosciences) was utilized to detect cAMP stimulation in TSHR cells. The cells were maintained in DMEM medium (Invitrogen) containing 10 % FBS (Hyclone), 100 units/ml Penicillin, 100 ug/ml Streptomycin (Invitrogen), and 250 ug/ml Geneticin (Invitrogen) and 1 ug/ml Puromycin (Invitrogen) at 37C in 5% CO2. HEK 293 cells expressing CNG but without TSHR (parental cells) were used in concert to control for compounds signaling through endogenous receptors and targets of HEK 293 cells.
# (§2) NCGC Assay Protocol Summary: High Throughput Screening. Freshly passaged cells (TSHR or parental) were dispensed into 1536-well assay plates at 4 ul/well in DMEM containing phenol red (Invitrogen), 10% FCS (Hyclone), and 100 units/ml Penicillin, 100 ug/ml Streptomycin (Invitrogen) and incubated at 37 C with 5% CO2 for 20 to 36 hrs before the robotic screening. The screen was initiated by addition of 4 ul/well membrane potential dye containing 100 uM RO 20-1724 (Sigma Aldrich), followed by 60 min incubation at room temperature to allow for dye equilibration across the cell membrane. 23 nl/well compound or control was then added to the assay plates, which were incubated for additional 30 min before reading a Envision fluorescence plate reader (Perkin Elmer) in bottom-read mode for fluorescence intensity (emission at 590 nm). Keywords: Thyroid-stimulating hormone TSH, TSHR, TSHR agonist, quantitative high throughput screening, qHTS, HTS, probe identification, CNG, cAMP, cyclic nucleotide gated ion channel PubChem
# Potency means the concentration at half of the fitted maximal effect.
row,Compound,max response [%]
1,CN(C)c1ccc(CN2CC=C(c3ccc(F)cc3)CC2)cc1,5.57
2,O=c1[nH]c(=O)n(Cc2ccco2)c(O)c1C=NC1CC1,5.23
3,CCOC(=O)C1=C(C)OC(N)=C(C(=O)OC)C12C(=O)Nc1ccc(Br)cc12 (centres undefined),-4.55
4,O=C(Nc1nc2ccccc2n1CCN1CCCC1)c1ccc(Cl)cc1,-11
5,CCn1c(C)c(C(=O)O)c2cc(OC)ccc21,6.15
6,CCC(=NCC1CCCO1)c1c(O)n(Cc2ccccc2)c(=O)[nH]c1=O (centres undefined),5.62
7,C=CCN1C(=O)C2(C(C(=O)OCC)=C(N)Oc3c2c(=O)oc2ccccc32)c2ccccc21 (centres undefined),-4.89

# Target: Thyrotropin receptor (Homo sapiens) (UniProt P16473)
# Assay: as above
# Conditions: HEK293 TSHR-CNG cells, membrane potential dye, cAMP; series mostly up to 25.6 µM
# From the text: as §1, §2
# Sequence of Thyrotropin receptor (Homo sapiens) (P16473 whole entry, looked up): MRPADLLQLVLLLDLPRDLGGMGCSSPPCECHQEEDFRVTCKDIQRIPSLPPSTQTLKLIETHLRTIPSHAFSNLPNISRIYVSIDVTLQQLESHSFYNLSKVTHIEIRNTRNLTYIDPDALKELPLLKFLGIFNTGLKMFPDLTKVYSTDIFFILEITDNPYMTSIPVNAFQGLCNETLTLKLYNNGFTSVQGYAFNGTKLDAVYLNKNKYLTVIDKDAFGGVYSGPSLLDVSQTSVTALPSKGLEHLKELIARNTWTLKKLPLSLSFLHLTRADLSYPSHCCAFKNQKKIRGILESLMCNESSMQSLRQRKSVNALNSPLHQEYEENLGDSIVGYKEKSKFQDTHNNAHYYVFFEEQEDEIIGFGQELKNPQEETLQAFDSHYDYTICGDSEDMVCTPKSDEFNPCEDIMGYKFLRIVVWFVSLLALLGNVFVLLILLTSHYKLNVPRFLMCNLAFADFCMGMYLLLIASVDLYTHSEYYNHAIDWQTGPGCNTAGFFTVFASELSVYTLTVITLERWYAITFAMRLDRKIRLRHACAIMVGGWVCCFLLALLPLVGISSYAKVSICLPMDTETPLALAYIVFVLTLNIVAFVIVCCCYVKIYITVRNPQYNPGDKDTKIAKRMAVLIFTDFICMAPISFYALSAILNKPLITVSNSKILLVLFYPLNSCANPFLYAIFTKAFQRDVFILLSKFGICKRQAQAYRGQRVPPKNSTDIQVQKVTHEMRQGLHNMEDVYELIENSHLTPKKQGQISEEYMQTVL
row,Compound,Potency
1,CN(C)c1ccc(CN2CC=C(c3ccc(F)cc3)CC2)cc1,inactive
2,O=c1[nH]c(=O)n(Cc2ccco2)c(O)c1C=NC1CC1,inactive
3,CCOC(=O)C1=C(C)OC(N)=C(C(=O)OC)C12C(=O)Nc1ccc(Br)cc12 (centres undefined),inactive
4,O=C(Nc1nc2ccccc2n1CCN1CCCC1)c1ccc(Cl)cc1,inactive
5,CCn1c(C)c(C(=O)O)c2cc(OC)ccc21,inactive
6,CCC(=NCC1CCCO1)c1c(O)n(Cc2ccccc2)c(=O)[nH]c1=O (centres undefined),inactive
7,C=CCN1C(=O)C2(C(C(=O)OCC)=C(N)Oc3c2c(=O)oc2ccccc32)c2ccccc21 (centres undefined),5.01 µM (active)

# Reference: PubChem BioAssay AID939 (National Center for Advancing Translational Sciences (NCATS), 2007)
